Compound activity (PubChem)
CYP2C19 inh: inhibitors of human CYP2C19. P33261. CYP2C19 Supersomes, luciferin-H EGE luminescence, 30 min. inhibition, % at 5 µM. 96,000 compounds, 21% hits;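 active = CYP2C19 inhibition above a set limit at 5 µM in the primary screen, cut at about 50% in these data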;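 note: plate controls were negative control wells for no effect and 2.5 mM tranylcypromine positive control for full effect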
CYP2C19 activ: cytochrome P450 2C19 (human) activation. P33261. recombinant CYP2C19, luciferin-H EGE luminescence; active compounds read high; 0 = fully inhibited enzyme, 1 = untreated enzyme. activation factor at 5 µM. 96,000 tested, under 10 active. AID 1025;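 active = activation factor of at least 2 at 5 µM in the primary screen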;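 note: 0 = wells with 2.5 mM tranylcypromine and 1 = vehicle-only wells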
CYP2C9 inh: blocks human cytochrome P450 2C9 | inhibition, % at 5 µM | CYP2C9 Supersomes, luciferin-H conversion, luminescence | 96,000 compounds, 20% hits | AID 777 | P11712;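 active = blocking of liver enzyme CYP2C9 beyond about 50% at 5 µM, limit read from the data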
sEH act: increases human soluble epoxide hydrolase activity; 91,000 compounds, 0.04% hits; purified human sEH enzymatic activity, activator screen; activation, % at 2 µM; in the data active = activation above about 37%
Target sequence (P34913 whole entry, looked up): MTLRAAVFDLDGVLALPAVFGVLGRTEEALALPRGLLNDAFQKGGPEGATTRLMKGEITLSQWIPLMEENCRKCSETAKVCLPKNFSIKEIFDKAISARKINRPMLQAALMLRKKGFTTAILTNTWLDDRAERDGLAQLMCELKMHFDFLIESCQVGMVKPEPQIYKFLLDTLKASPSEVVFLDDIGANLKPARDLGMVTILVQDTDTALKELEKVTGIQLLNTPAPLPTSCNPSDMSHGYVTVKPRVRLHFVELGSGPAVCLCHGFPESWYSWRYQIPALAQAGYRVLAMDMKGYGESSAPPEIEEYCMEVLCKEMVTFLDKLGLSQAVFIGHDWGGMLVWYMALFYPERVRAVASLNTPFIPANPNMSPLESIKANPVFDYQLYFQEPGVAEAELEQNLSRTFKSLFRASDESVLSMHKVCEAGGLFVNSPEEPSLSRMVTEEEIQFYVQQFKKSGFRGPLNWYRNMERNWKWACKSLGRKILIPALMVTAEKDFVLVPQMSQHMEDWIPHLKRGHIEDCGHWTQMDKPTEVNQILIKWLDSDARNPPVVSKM
CYP2C9 act: CYP2C9 (human) activation. recombinant CYP2C9, luciferin-H conversion, luminescence; active compounds read high; factor 1 = untreated enzyme, 0 = blocked. AID 1024. P11712. 96,000 compounds, 1.4% hits. activation factor at 5 µM;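 active = activation factor of 2 or more for CYP2C9 at a 5 µM dose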;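 note: 0 = sulfaphenazole-blocked wells and 1 = vehicle-only wells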
sEH inh: inhibitors of human soluble epoxide hydrolase; recombinant human sEH enzymatic activity assay; 91,000 compounds, 0.34% hits; inhibition, % at 2 µM; P34913; in the data active = inhibition above about 80%
Starred values were filed as active, the others as inactive; nt = no result shown. A selection: hits, their analogues and other compounds. The true share with any hit is near 27%.

SMILES | CYP2C19 inh | CYP2C19 activ | CYP2C9 inh | sEH act | CYP2C9 act | sEH inh
COc1ccccc1CC(=O)NCc1ccc2c(c1)OCO2 | 90.1* | 0.1 | 4.1 | 7.4 | 1 | -2.1
CCCC(=O)Nc1nc2c(OC)ccc(OC)c2s1 | 29.7 | 0.7 | 60.9* | nt | 0.4 | nt
CC(NC(=O)c1ccc(N(C)C)cc1)C1CC2CCC1C2 (stereo unspecified) | 7.1 | 0.9 | 14.9 | 2.3 | 0.9 | 0.4
CN(C)c1ccc(C2NCCS2)cc1 (stereo unspecified) | 16.9 | 0.8 | 6.9 | 4.2 | 0.9 | -4.5
c1ccc(Cn2c(NCc3ccco3)nc3ccccc32)cc1 | 82.8* | 0.2 | 81.3* | 10.9 | 0.2 | -9.2
CCCn1c(=O)c2ccccc2n2c(SCCOc3ccccc3)nnc12 | 45.5 | 0.5 | 42.0 | nt | 0.6 | nt
O=C(CSc1nc(-c2ccc(F)cc2)cs1)N1CCOCC1 | 69.4* | 0.3 | -110.3 | -4.8 | 2.1* | 9.8
Cc1cc(NC(=O)CN2CCN(c3ccccc3O)CC2)no1 | 27.4 | 0.7 | 44.5 | -7.4 | 0.6 | 7.3
COC(=O)Nc1sc2c(c1C(=O)NCc1ccco1)CCC2 | 10.1 | 0.9 | 34.1 | -3.4 | 0.7 | 6.5
CCC(=O)Nc1cccc(NC(=O)c2cc3ccccc3o2)c1 | 62.4* | 0.4 | 2.9 | 5.8 | 1 | -7.2
COc1ccc(CCNC(=O)c2nn(C)cc2Cl)cc1 | 70.1* | 0.3 | 3.1 | 6.9 | 1 | -6.9
O=CN(/C=C1\Sc2ccccc2C1=O)Cc1ccccc1 | -2.4 | 1 | 56.2* | 11.3 | 0.4 | -13.2
O=C(Nc1cccc2nsnc12)c1ccc(-c2cccc(Cl)c2)o1 | 14.1 | 0.9 | 6.7 | 19.4 | 0.9 | -21.8
Cn1c(SCC(=O)NC(c2ccccc2)c2ccccc2)nnc1-c1cccs1 | 37.4 | 0.6 | 45.9 | -1.0 | 0.5 | 1.7
N#Cc1ccc(-c2ccc(Cl)cc2)nc1SCC(=O)c1cccc(Cl)c1 | 2.8 | 1 | 12.5 | 5.3 | 0.9 | -6.2
O=C(NCCc1ccc(Cl)cc1)C1CCN(S(=O)(=O)N2CCCCC2)CC1 | 31.3 | 0.7 | 50.8* | nt | 0.5 | nt
COc1cccc(N2CCN(Cc3nc4ccccc4c(=O)[nH]3)CC2)c1 | 20.9 | 0.8 | 33.8 | -0.8 | 0.7 | 0.1
CC(C)NC(=O)c1onc(CSc2ccc(Cl)cc2)c1C(=O)O | 19.0 | 0.8 | 70.1* | -2.4 | 0.3 | 7.9
O=C(O)/C=C\C(=O)Nc1ccccc1C#Cc1ccc(Br)cc1 | -3.4 | 1 | 87.1* | -5.4 | 0.1 | 5.8
Nn1c(SCC(=O)Nc2ccc3c(c2)OCO3)nnc1-c1ccncc1 | -2.0 | 1 | 21.9 | 5.0 | 0.8 | -5.7
O=C(NCCOc1nc(N2CCCCC2)nc(N2CCOCC2)n1)Nc1ccccc1 | 37.8 | 0.6 | 69.0* | 1.9 | 0.3 | -3.9
Cc1sc(=NC(=O)c2ccco2)n(C)c1-c1ccc(F)cc1 | 45.7 | 0.5 | 32.1 | -0.7 | 0.7 | 3.4
CCOC(=O)Cc1[nH]nc2c1C(C1C=CCCC1)C(C#N)=C(N)O2 (stereo unspecified) | 86.9* | 0.1 | 70.8* | -13.6 | 0.3 | 13.1
O=C(CCn1cccc1)NCc1ccc2c(c1)OCO2 | 26.3 | 0.7 | 0.0 | 16.4 | 1 | -17.9
N#CC1=C(N)SC(N)=C(C#N)C1Cc1ccccc1 | 45.7 | 0.5 | 33.6 | -5.4 | 0.7 | 6.8
SMILES | CYP2C19 inh | CYP2C19 activ | CYP2C9 inh | sEH act | CYP2C9 act | sEH inh
CCOC(=O)C1CCCCN1Cc1ccc(F)c(Br)c1 (stereo unspecified) | 81.8* | 0.2 | 45.9 | 16.3 | 0.5 | -15.5
COc1ccc(C(=S)N2CCCCCC2)cc1 | nt | nt | nt | -0.7 | nt | -0.5
COc1ccc(NC(=O)NS(=O)(=O)c2ccc(C)cc2)c(OC)c1 | 27.4 | 0.7 | 91.5* | -11.5 | 0.1 | 11.4
CCCCS(=O)(=O)c1sc2nc(C)cc(C)c2c1N | 89.4* | 0.1 | -165.4 | -5.8 | 2.7* | 5.7
C=CCOc1ccc(C2C(C(=O)c3ccco3)=C(O)C(=O)N2Cc2cccnc2)cc1 (stereo unspecified) | 1.7 | 1 | 38.8 | -11.9 | 0.6 | 12.6
Cn1c(SCC(=O)c2ccc3c(c2)OCCO3)nnc1C1CC1 | nt | nt | nt | -2.1 | nt | 1.4
CC(C)c1ccc2nc3sc(C(=O)N4CCc5ccccc5C4)c(N)c3cc2c1 | 9.0 | 0.9 | 51.3* | -9.1 | 0.5 | 11.1
COc1cccc(-c2ccc(-c3noc(-c4ccccc4F)n3)c(OC)n2)c1 | 17.1 | 0.8 | 61.0* | -2.5 | 0.4 | 0.6
O=C(CSc1nc2ccccc2o1)N1CCN(C(=O)c2ccco2)CC1 | 38.6 | 0.6 | 38.4 | 4.2 | 0.6 | -8.8
Cc1ccc(S(=O)(=O)c2c(N)n(NC(=O)c3ccco3)c3nc4ccccc4nc23)cc1 | 43.7 | 0.6 | 8.2 | 1.5 | 0.9 | 0.2
O=C(CSC1CC(=O)N(CC(c2ccccc2)c2ccccc2)C1=O)Nc1ccc(Cl)cc1 (stereo unspecified) | 53.4* | 0.5 | 85.3* | -17.3 | 0.1 | 17.2
COc1cc(OC)cc(C(=O)NCCNC(=O)c2ccco2)c1 | nt | nt | nt | -21.5 | nt | 23.3
Cc1nc(-c2ccccc2)sc1-c1nc(-c2cccnc2)ncc1S(=O)(=O)c1ccccc1 | 45.4 | 0.5 | 77.0* | nt | 0.2 | nt
N#CCSc1nnc(COc2ccc3ccccc3c2)o1 | 56.8* | 0.4 | 9.8 | 4.8 | 0.9 | -6.1
Cc1noc(C)c1C(=O)N1CCCc2ccccc21 | 18.0 | 0.8 | 4.1 | 8.4 | 1 | -4.6
CC1CCC2(CC1)C(Nc1cccc(Cl)c1)=NC(=S)N2CC#N (stereo unspecified) | nt | nt | nt | -7.4 | nt | 7.5
CC(=O)Nc1nc2cc3c(cc2s1)OCO3 | 64.4* | 0.4 | 28.3 | nt | 0.7 | nt
O=C(CCCN1C(=O)c2cccnc2C1=O)N1CC(=O)N(CCc2ccccc2)C(=O)C1 | 24.1 | 0.8 | 12.9 | 2.3 | 0.9 | -3.6
CS(=O)c1ccccc1COC(=O)Nc1ccc(Cl)cc1 (stereo unspecified) | 94.6* | 0.1 | 45.5 | -2.8 | 0.5 | 3.8
Cc1ccc(C(C)C)c(OCCCN2CC(C)OC(C)C2)c1 (stereo unspecified) | 75.8* | 0.2 | -17.0 | -8.4 | 1.2 | 10.6
Cc1cc(-c2ccccc2)nc(N2CCC(C(=O)NCC3CCCCC3)CC2)n1 | nt | nt | nt | -39.9 | nt | 43.0
CCOc1nc(C)nc(NC(=O)NS(=O)(=O)c2ccccc2Cl)n1 | -2.7 | 1 | -5.5 | -8.7 | 1.1 | 6.0
O=C(NC1CCCC1)c1cc(-c2cccs2)on1 | 34.6 | 0.7 | -28.4 | -14.0 | 1.3 | 13.4
CC1CCCN(CC(O)CN)C1 (stereo unspecified) | nt | nt | nt | -13.0 | nt | 13.3
COc1ccc(N(CC(=O)Nc2cccc(N(C)S(C)(=O)=O)c2)S(C)(=O)=O)cc1OC | 3.2 | 1 | 9.6 | 3.2 | 0.9 | 1.8
COc1ccc(OC)c(C2=NOC(C(=O)Nc3cccc(C(C)=O)c3)C2)c1 (stereo unspecified) | 51.9* | 0.5 | -133.7 | -11.6 | 2.3* | 10.3
